Some test systems named below: NCI-H23 lung; NCI-H226 lung; HOP-62 NSCLC; NCI-H460 lung; HOP-92 NSCLC; NCI-H522 lung; A549/ATCC NSCLC; 786-0 renal; COLO 205 colon.
Test in all cases: NCI-60 one-dose screen, 48 h (100 = growth as untreated, 0 = no growth, -100 = all killed)
Conditions in all cases: 10 µM unless noted

This is part of a sample that, as a whole, favours compounds with a hit. Of some 83,000 tested, about 20% had one in any assay.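 Note: values are percent growth. 100 is the growth of untreated cells, values between 100 and 0 indicate rising inhibition; between -100 and 0 indicates cell death.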 A number with no mark means an inactive call. The source made the active and inactive calls. Rule for the calls: active = growth percent below 10; inactive = the rest.

With `CCCCCC(=O)OCc1ccc(Cl)c(Cl)c1`, the growth in the experiment on NCI-H23 lung was 96.2%; in the experiment with NCI-H226 lung, 100%; in the experiment on HOP-62 NSCLC it was 101%; in the experiment on NCI-H460 lung it was 107%; in the experiment on HOP-92 NSCLC it was 109%; in the experiment on NCI-H522 lung, 97.5%. Besides, the growth in the experiment with A549/ATCC NSCLC is 103%; with 786-0 renal it was 104%; with COLO 205 colon, 106%.

Take `COc1cc(NCCCN)c2ncccc2c1`: the growth in the experiment with NCI-H23 lung is 70.8%; in the experiment on NCI-H226 lung it was 92.7%; in the experiment on HOP-62 NSCLC it was 79.4%; in the experiment with NCI-H460 lung, 74%; in the experiment with HOP-92 NSCLC, 50.7%; in the experiment with NCI-H522 lung, 84%. In addition, the growth with A549/ATCC NSCLC was 95.9%; in the experiment on 786-0 renal it was 95.7%; in the experiment on COLO 205 colon, 91.8%.

`COC(=O)[C@]12CC[C@@H](C)[C@H](C)[C@@H]1C1=CC[C@@H]3[C@@]4(C)C[C@@H](OC(=O)/C=C/c5ccccc5)[C@H](O)[C@@](C)(CO)[C@@H]4[C@H](O)C[C@@]3(C)[C@]1(C)CC2`: the growth with NCI-H23 lung was 4.71% (active); in the experiment on NCI-H226 lung, 0.734% (active); with HOP-62 NSCLC, 11.6%; in the experiment with NCI-H460 lung, -39.6% (active); in the experiment with HOP-92 NSCLC, -3.66% (active); with NCI-H522 lung, -59.6% (active). Further, the growth with A549/ATCC NSCLC was 5.1% (active); in the experiment on 786-0 renal it was -29% (active); in the experiment with COLO 205 colon it was -58.6% (active).

In the case of `CN(C)CCn1c(=O)c2c3cc4c(cc3n(CCN(C)C)c2c2ccc(Cl)cc21)OCO4`, the growth with NCI-H23 lung was 36.9%; with NCI-H226 lung, 55%; in the experiment with HOP-62 NSCLC, 26.3%; in the experiment with NCI-H460 lung, 12.7%; with HOP-92 NSCLC, 65.9%; in the experiment with NCI-H522 lung, 44.5%. In addition, the growth was 31.7% in the experiment on A549/ATCC NSCLC, 61.1% in the experiment on 786-0 renal and 27% with COLO 205 colon.

With `COc1cc2nc(Nc3cccc(Cl)c3)nc(N)c2cc1OC`, the growth with NCI-H23 lung is 88.2%; in the experiment on NCI-H226 lung, 90.3%; with HOP-62 NSCLC, 106%; in the experiment with NCI-H460 lung it was 66.9%; in the experiment with HOP-92 NSCLC it was 40.6%; with NCI-H522 lung it was 101%. For the same compound, the figures for the growth in the experiment on A549/ATCC NSCLC, with 786-0 renal and with COLO 205 colon were 73.4%, 62% and -60.1% (active), respectively.

Take `C[C@@H](Nc1cc(F)cc(F)c1)c1cc(C(=O)N(C)C)cc2c(=O)cc(N3CCOCC3)oc12`: the growth is 76.6% in the experiment with NCI-H23 lung; 83.7% in the experiment on NCI-H226 lung; 59.3% in the experiment on HOP-62 NSCLC; 43.1% with NCI-H460 lung; 27.3% with HOP-92 NSCLC; 59.7% with NCI-H522 lung. Besides, the growth with A549/ATCC NSCLC was 34.9%; with 786-0 renal, 12.7%; in the experiment on COLO 205 colon, 46.6%.

As for `COc1cc2c(cc1O)c(=O)n(CCN(C)C)c1c3cc4c(cc3ncc21)OCO4`, the growth was -19.1% (active) in the experiment on NCI-H23 lung; -48.7% (active) in the experiment with NCI-H226 lung; -4.35% (active) with HOP-62 NSCLC; -14.8% (active) in the experiment with NCI-H460 lung; -16.6% (active) in the experiment on HOP-92 NSCLC; -37% (active) with NCI-H522 lung. For the same compound, the figures for the growth in the experiment with A549/ATCC NSCLC, in the experiment with 786-0 renal and in the experiment on COLO 205 colon were -56% (active), -54.5% (active) and 45.9%, respectively.

On to `Cc1ccc(C(=O)Nc2ccc(CN3CCN(C)CC3)c(C(F)(F)F)c2)cc1C#Cc1cnc2cccnn12`, for which the growth was -84.8% (active) in the experiment with NCI-H23 lung; -96.8% (active) in the experiment on NCI-H226 lung; -93.6% (active) in the experiment on HOP-62 NSCLC; -83.3% (active) with NCI-H460 lung; -74.1% (active) with HOP-92 NSCLC; -86.6% (active) with NCI-H522 lung. Besides, the growth was -95.1% (active) in the experiment on A549/ATCC NSCLC, -91% (active) with 786-0 renal and -88.2% (active) in the experiment on COLO 205 colon.

In the case of `O=C1NC(=O)C(c2cnc3ccccn23)=C1c1cn2c3c(cc(F)cc13)CN(C(=O)N1CCCCC1)CC2`, the growth in the experiment with NCI-H23 lung is 82.1%; in the experiment on NCI-H226 lung it was 46%; in the experiment with HOP-62 NSCLC, 26.1%; in the experiment with NCI-H460 lung, 39.1%; in the experiment on HOP-92 NSCLC, 83%; in the experiment on NCI-H522 lung, 38.7%. In addition, the results for the growth with A549/ATCC NSCLC, in the experiment on 786-0 renal and in the experiment on COLO 205 colon were 34.8%, 31.1% and 26.7%, respectively.

Turning to `C[C@@]1(C(=O)Nc2ccc(F)nc2)CCCN1c1nc(Nc2cc(C3CC3)[nH]n2)c2cccn2n1`, the growth with NCI-H23 lung is 20.5%; in the experiment with NCI-H226 lung, 30.1%; with HOP-62 NSCLC it was 11.3%; in the experiment with NCI-H460 lung it was 14.5%; in the experiment with HOP-92 NSCLC it was -45.5% (active); with NCI-H522 lung, 40.9%. The growth in the experiment on A549/ATCC NSCLC was 21.9%; with 786-0 renal, 5.48% (active); in the experiment with COLO 205 colon it was -49.3% (active).

`CCCCCCC1(/C=N/NC(N)=O)NC(=O)NC1=O` (stereo not drawn): the growth with NCI-H23 lung was 94%; with NCI-H226 lung, 91.4%; in the experiment with HOP-62 NSCLC, 78.3%; in the experiment on NCI-H460 lung, 111%; in the experiment with HOP-92 NSCLC, 110%; in the experiment with NCI-H522 lung it was 58%. The growth in the experiment with A549/ATCC NSCLC is 70.5%; in the experiment on 786-0 renal, 98.2%; in the experiment with COLO 205 colon, 91.9%.

For the compound `CN1CCN(CCOc2cc(OC3CCOCC3)c3c(Nc4c(Cl)ccc5c4OCO5)ncnc3c2)CC1`, the growth is 81.4% in the experiment on NCI-H23 lung; 100% in the experiment on NCI-H226 lung; 29.7% in the experiment with HOP-62 NSCLC; 89.9% with NCI-H460 lung; 35.3% with HOP-92 NSCLC; 11.5% with NCI-H522 lung. Moreover, the growth with A549/ATCC NSCLC is 24.8%; in the experiment on 786-0 renal, 48.1%; in the experiment on COLO 205 colon it was 42.5%.

As for `CNC(=O)c1ccccc1Nc1nc(Nc2ccc3c(c2OC)CCC[C@H](N2CCN(CCO)CC2)C3)ncc1Cl`, the growth is 16.3% in the experiment with NCI-H23 lung; 28.6% with NCI-H226 lung; -48.7% (active) in the experiment on HOP-62 NSCLC; 0.445% (active) with NCI-H460 lung; -30.7% (active) in the experiment with HOP-92 NSCLC; -47.9% (active) with NCI-H522 lung. Besides, the results for the growth in the experiment with A549/ATCC NSCLC, in the experiment on 786-0 renal and with COLO 205 colon were -31.7% (active), -66.1% (active) and -64.7% (active), respectively.

As for `NC1(C(=O)N[C@@H](CCO)c2ccc(Cl)cc2)CCN(c2ncnc3[nH]ccc23)CC1`, the growth is 53% in the experiment on NCI-H23 lung; 17.3% in the experiment on NCI-H226 lung; 33.9% in the experiment on HOP-62 NSCLC; 24.6% with NCI-H460 lung; -13.2% (active) in the experiment with HOP-92 NSCLC; 44.2% in the experiment with NCI-H522 lung. The growth in the experiment on A549/ATCC NSCLC is 56.6%; in the experiment on 786-0 renal it was 1.31% (active); with COLO 205 colon, 32.1%.

On to `COC(=O)[C@@H](NC(=O)[C@@H](OC)[C@@H]1Cc2cc3cc(OC4CC(OC5CC(O)C(O)C(C)O5)C(O)C(C)O4)c(C)c(O)c3c(O)c2C(=O)[C@H]1OC1CC(OC2CC(OC3CC(C)(O)C(O)C(C)O3)C(O)C(C)O2)C(O)C(C)O1)C(C)C` (stereo partly drawn), for which the growth was -6.89% (active) with NCI-H23 lung; -23.4% (active) in the experiment on NCI-H226 lung; 6.44% (active) with HOP-62 NSCLC; -6.19% (active) in the experiment with NCI-H460 lung; -18.9% (active) in the experiment on HOP-92 NSCLC; -20% (active) in the experiment on NCI-H522 lung. Moreover, the values for the growth in the experiment with A549/ATCC NSCLC, with 786-0 renal and with COLO 205 colon were 7.37% (active), -21.2% (active) and 13.8%, respectively.

In the case of `C[C@@H]1COC(Nc2ccc3ncnc(Nc4ccc(OCc5nccs5)c(Cl)c4)c3c2)=N1`, the growth is 46.8% with NCI-H23 lung; 17.1% with NCI-H226 lung; 17.5% with HOP-62 NSCLC; 57.9% in the experiment with NCI-H460 lung; 10.3% in the experiment on HOP-92 NSCLC; 2.8% (active) with NCI-H522 lung. Besides, the values for the growth in the experiment with A549/ATCC NSCLC, in the experiment on 786-0 renal and in the experiment on COLO 205 colon were 40.3%, 50% and -9.99% (active), respectively.

For the compound `CCN(CC)c1cc2oc3cc(N)cc(=N)c-3nc2cc1C`, the growth was 13.9% in the experiment on NCI-H23 lung; 84.9% in the experiment with NCI-H226 lung; 65.3% in the experiment on HOP-62 NSCLC; 74.6% with NCI-H460 lung; 82.1% in the experiment with HOP-92 NSCLC; 43.4% with NCI-H522 lung. The growth was 26.1% in the experiment on A549/ATCC NSCLC, 62.6% with 786-0 renal and 20.8% with COLO 205 colon.

These data come from PubChem BioAssay (NCI).
